# A selection: hits, their analogues and other compounds. The true share with any hit is near 19%.
# HT1080-NT tox = kills 2HG-producing HT-1080-NT fibrosarcoma cells; AID 686970; hit rate 1.6% among 360,000; HT-1080-NT fibrosarcoma viability, CellTiter-Glo ATP luminescence, 48 h; Potency, µM (doses to about 46.1 µM), for inactives: at the highest dose activity, negative = less viability, hits mostly cytotoxic;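 note: NT is the 2HG producing partner of a matched IDH1 knockdown line; potency is the fitted concentration of half-maximal effect; 0% = DMSO-treated cells and -100% = media-only wells without cells; nearly all actives have a fitted effect of over 55% in size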
#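 Luminescent CellTiter-Glo readout after 48 hours of compound exposure at 37 degrees C defined viability of HT-1080-NT cells. Activity was normalized to DMSO wells and cell-free media wells; concentration-response curves were fitted and assigned curve classes.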
# TDP1 cell noCPT = qHTS for Inhibitors of human tyrosyl-DNA phosphodiesterase 1 (TDP1): qHTS in cells in absence of CPT | AID 686978, 2013 | hit rate 15% among 420,000 | DT40 Tdp1-/- hTDP1 cells, no CPT, ATP luminescence, 48 h | Potency, µM (top dose mostly 46.2 µM), for inactives: at the top dose activity change, negative = growth inhibition, actives largely listed as inhibitors; note: potency is the fitted concentration of half-maximal effect; nearly all actives have a fitted effect of over 55% in size
#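 Cells were dispensed at 400 per well, compounds added by pin tool, plates incubated ≥48 hr at 37 °C, then CellTiter-Glo added for 30 min at room temperature before luminescence reading. Line: DT40 Tdp1-/- complemented with hTDP1; camptothecin omitted.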
# DT40 TDP1 CPT = DT40-hTDP1 cell growth loss with CPT; hit rate 12% among 420,000; AID 686979; Potency, µM (series often up to 46.2 µM), without a hit: at the highest dose activity change, negative = growth inhibition, actives largely listed as inhibitors; chicken DT40 Tdp1-/-;hTDP1 cells + 20 nM CPT, ATP luminescence, 48 h; note: potency is the fitted concentration of half-maximal effect; nearly all actives have a fitted effect of over 55% in size
#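 Cell growth measured by CellTiter-Glo luminescence after a minimum 48 h, 37 C compound exposure with 20 nM CPT in Tdp1-knockout DT40 cells stably expressing hTDP1, seeded 400/well; qHTS titration format.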
# uPA surface inh = blocks generation of uPA at the cell surface; cell surface uPA generation assay, qHTS; Potency, µM (highest dose often 38.3 µM), for inactives: top-dose activity change, negative = inhibition, actives largely listed as inhibitors; hit rate 0.31% among 330,000; active = well fitted inhibition curve with a large enough effect; inconclusive = small, poorly fitted or top-dose-only effect; inactive = no such curve, though single readings can be large or run the other way; tested in mouse RAW 264.7 cells; note: potency is the fitted concentration of half-maximal effect; nearly all actives have a fitted effect of over 55% in size
# HT1080 IDH1KD tx = HT-1080 IDH1 knockdown cell toxicity (counter line) | hit rate 2% among 360,000 | HT-1080 IDH1 knockdown viability, ATP luminescence, 48 h | Potency, µM (series often up to 46.1 µM), without a hit: top-dose activity, negative = toxicity, usual class: cytotoxic | AID 686971;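 note: potency is the fitted concentration of half-maximal effect; 0% = DMSO wells and -100% = cell-free medium wells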
#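 Using the IDH1-knockdown HT-1080 line run in the same batch and compound series as the NT line, viability after 48 h at 37 °C was determined by CellTiter-Glo luminescence and expressed as % activity.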
# IL-1B inflam inh = inhibitors of inflammasome signaling (IL-1 beta secretion); THP-1 LPS/ATP IL-1B secretion, AlphaLISA, 16 h; stronger effect = lower value; activity change, % at 57.5 µM; hit rate 4.7% among 360,000; AID 743279; in the data active = activity change below about -50%; inconclusive = mostly about -30% to -49%
#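 THP-1 cells pretreated 1 hr with compounds (up to 57.5 uM final), then stimulated with LPS (250 ng/mL final) plus ATP (1.25 mM final); secreted IL-1B measured by AlphaLISA after 16 hr, decreased signal indicating inhibition.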
# The depositor's hits bear a star; ? = inconclusive; . = no result shown; [ ] = another dose, or the depositor's remark. Unless noted, calls come from the whole dose curve; as a rule, active = well fitted curve in the direction sought with a large enough effect; inconclusive = small, poorly fitted or top-dose-only effect, or another doubt; inactive = no such curve, though single readings can be large; an effect the other way counts as inactive or inconclusive. Unless noted, % is set by controls: 0 for no effect and ±100 for the full control effect.
SMILES,HT1080-NT tox,TDP1 cell noCPT,DT40 TDP1 CPT,uPA surface inh,HT1080 IDH1KD tx,IL-1B inflam inh
CC(CCc1ccccc1)NC(=O)COC(=O)C(CCC(N)=O)NC(=O)c1ccc(F)cc1 (stereo not given),20%,-2%,1%,10%,-3%,2
Nc1nc(NCc2ccccc2)nc(NCc2ccccc2)c1[N+](=O)[O-],10%,-15%,-4%,22%,6%,-4
COc1ccc(OC)c(N(CC(=O)NCCSCc2ccc(C)cc2)S(C)(=O)=O)c1,-7%,?,-21%,-5%,-3%,-62*
CCCCN(CCCNC(=O)C1CCN(C(=O)c2cc3sccc3n2C)CC1)Cc1ccccc1,18µM*,?,?,-12%,?,?
CC(C)C[C@H]1CN(CCCC[C@H]2CNC(=O)C(=O)N2CCC2CCCCC2)C(=O)C(=O)N1CCc1ccccc1,26%,18µM*,?,.,29%,?
Cc1ccc(CSc2nc3c(c(=O)[nH]2)C(c2cccc(F)c2F)CC(=O)N3)cc1 (stereo not given),.,?,15µM*,.,.,.
FC(F)(F)c1cccc(N2CCN(C(=S)NCC3CCCO3)CC2)c1 (stereo not given),-9%,23µM*,?,-5%,?,28
CC(=O)OC[C@H]1O[C@@H](Oc2cc(O)cc3oc(-c4ccc(O)cc4)cc(=O)c23)[C@H](O[C@@H]2O[C@@H](C)[C@H](O)[C@@H](O)[C@H]2O)[C@@H](O)[C@@H]1O,5%,-3%,5%,1%,4%,22
CC(=O)c1sc(N/N=C/c2cccc([N+](=O)[O-])c2)nc1C,0%,-23%,-18%,-1%,21%,-23
N#Cc1ccccc1NS(=O)(=O)c1cc2c3c(c1)CCN3C(=O)CC2,0%,-4%,3%,3%,-2%,22
Cc1c(Cc2ccccc2)c(NCCN(C)C)n2c(nc3ccccc32)c1C#N,-8%,?,-29%,-5%,1%,-71*
CC(=O)N1CCc2cc(S(=O)(=O)NCCC(=O)NCCc3ccc(C)cc3)ccc21,-9%,16µM*,29µM*,-6%,?,0
COc1ccc(CNC(=O)CSc2nc(-c3ccccc3)cc(-c3cccs3)c2C#N)cc1,-8%,?,15µM*,0%,-17%,33
Cc1ccc(-n2ncc(C(=O)NCc3ccccc3)c2C2CCN(C(=O)OC(C)(C)C)CC2)cc1,.,?,21µM*,.,.,.
COc1ccc(OC)c(CCNC(=O)c2c3c(nc4ccccc24)C(=O)N(C2CCCCC2)C3)c1,.,18µM*,?,.,.,.
Cc1ccccc1CN1N=C(/C=C/c2ccccc2)CCC1=O,0%,23µM*,-9%,2%,0%,-13
CC(C)CNC(=O)COC(=O)c1ccc2c(c1)C(=O)N(Cc1ccco1)C2=O,-1%,1%,11%,2%,13%,37
COc1cccc(C(=O)N2CCN(c3ccccn3)CC2)c1,17%,-3%,-15%,-2%,28%,-3
O=C1c2oc3ccccc3c(=O)c2C(c2ccc(O)cc2)N1Cc1ccc2c(c1)OCO2 (stereo not given),.,-21%,0%,.,.,.
COc1ccc(-c2cc(C(=O)NCC(c3ccccc3)N(C)C)c3ccccc3n2)cc1OC (stereo not given),?,?,?,-6%,?,?
COc1cc(NC(=O)CN2CCN(c3ccccc3O)CC2)c(C)cc1[N+](=O)[O-],-3%,?,12µM*,7%,-5%,0
COc1ccc(CCC(=O)NCC(=O)OCc2ccccc2)cc1,8%,9%,-1%,0%,16%,14
CCn1c(=O)c2cc(C(=O)NCC(OC)OC)sc2c2ccccc21,14%,?,?,-2%,0%,-56*
O=C1CCCN1C(=O)COc1ccccc1[N+](=O)[O-],2%,-17%,-8%,2%,7%,5
O=C(CSc1nnnn1-c1ccccc1)N1CCCc2ccccc21,-1%,-16%,-1%,1%,1%,-55*
SMILES,HT1080-NT tox,TDP1 cell noCPT,DT40 TDP1 CPT,uPA surface inh,HT1080 IDH1KD tx,IL-1B inflam inh
CC(OC(=O)CCN=C1NS(=O)(=O)c2ccccc21)C(=O)Nc1ccc(F)c(F)c1F (stereo not given),-2%,11%,-1%,-1%,-4%,0
COc1ccccc1NC(=O)c1coc(=O)c(Br)c1,-14%,2.1µM*,0.73µM*,-2%,-16%,?
O=C(CN1CCN(C(=O)CN2C(=O)NC3(CCCC3)C2=O)CC1)Nc1cccc(F)c1,8%,0%,7%,-3%,8%,20
C[C@H]1CN([C@@H](C)CO)C(=O)c2cc(Br)cnc2O[C@@H]1CN(C)C(=O)C1CCC1,3%,?,-27%,.,-3%,-13
CC1(C(=O)O)CCN1C(=O)c1cccnc1Oc1ccccc1 (stereo not given),23%,1%,-24%,.,9%,11
N#C/C(=C/c1ccc2c(c1)OCO2)C(=O)NCCc1c[nH]c2ccccc12,?,?,?,.,?,-21
COc1cccc(-c2cn3c(n2)sc2cc(C(=O)NCc4ccccc4F)ccc23)c1,.,16µM*,?,.,.,.
C=CCS/C(=N\n1cnc2ccccc2c1=O)N(CC)CC,3%,18µM*,?,-3%,9%,34
CCCNc1ccc(C(=O)OCC)cc1[N+](=O)[O-],5%,-23%,-9%,0%,13%,5
Cc1ccc(N(C(=O)CNC(=O)c2ccco2)C(C(=O)NC2CCCCC2)c2ccncc2)c(C)c1 (stereo not given),1%,9%,2%,-2%,0%,10
CC(NC(=O)c1ccccc1F)C12CC3CC(CC(C3)C1)C2 (stereo not given),6%,?,21µM*,-10%,5%,9
Cc1ccc(CCNC(=O)C2CCN(Cc3nc(-c4ccccc4C)oc3C)CC2)cc1,.,18µM*,13µM*,.,.,.
CCCN(C(=O)c1cc2c(s1)-c1ccccc1SC2)c1ccccc1F,.,16µM*,?,.,.,.
Cc1ccc(-c2cc(C(F)(F)F)c(C#N)c(SCC(=O)O)n2)cc1,?,?,0%,-9%,-24%,42
CC(=O)C[C@H]1c2cc(C(F)(F)F)ccc2S(=O)(=O)N1c1ccc(N(C)C)cc1,-6%,15µM*,7.9µM*,-5%,-2%,21
CCCc1cc(=O)oc2cc(C)cc(OC(C)C(=O)N[C@@H](Cc3c[nH]c4ccccc34)C(=O)O)c12 (stereo not given in full),8%,-7%,-8%,-3%,0%,19
O=C1CCCCC1C(O)(C(=O)c1ccccc1)c1ccccc1 (stereo not given),-16%,?,1%,.,-28%,-23
C=CCOc1ccc(/C=N/NC(=O)CC(=O)NC2CCCCC2)cc1,0%,0%,-3%,-1%,1%,-7
S=c1[nH]nc(-c2cccc(Cl)c2)n1CCN1CCCCC1,12%,-16%,3%,2%,11%,18
Cc1ccccc1Cc1c(C)nc2c(-c3ccccc3)c(C)[nH]n2c1=O,.,21µM*,?,.,.,.

# Source: PubChem BioAssay
